High-throughput results: PubChem BioAssay, several laboratories
esBAF inh: SWI/SNF esBAF complex inhibition | 2% of 350,000 active | AID 602393 | mouse ES cells, Bmi1-luciferase knock-in reporter, 24 h; 100% = twice the neutral-well signal | reporter increase, % at 12.5 µM; in the data active = activation above about 40%; inconclusive = no clear call, values can overlap the other calls;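 note: 0% = median of the plate's neutral control wells and 100% = double that signal; a rise in the Bmi1 reporter signal indicates esBAF inhibition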
SMARCA2 activ: activators of SMARCA2 function. MG213 cells, MMTV-luciferase reporter, dexamethasone, overnight. activation, % at 9.1 µM. 1% of 370,000 active. AID 652017; in the data active = activation above about 7.8%;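 note: 0% = vehicle wells and 100% = reference activator wells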
Vif inh: HIV Vif inhibition; HEK293T cells, Vif self-association by quenched fluorescence, imaging, 24 h; inhibition, % at 7.49 µM; 0.35% of 340,000 active; AID 602346; in the data active = inhibition above about 50%, passing the limit was not always enough; inconclusive = no clear call, values can overlap the other calls; inactive = below about 31%
NadD inh: inhibitors of Staphylococcus aureus NadD. inhibition, % at 20 µM. 0.78% of 360,000 active. AID 602399. purified NadD enzyme, colorimetric absorbance read-out; in the data active = inhibition above about 26%
GRIN3A LBD mod: NR3A (human) ligand-binding domain modulation; Tm shift relative to glycine control, % at 25 µM; AID 1259313; NR3A LBD differential scanning fluorimetry, Tm shift; 0% = protein alone, 100% = glycine-bound protein; 2.5% of 340,000 active;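 active = melting temperature shift of at least 10% of the positive control shift, at one fixed dose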
SKN-1 block: inhibitors of C. elegans SKN-1; 0.49% of 360,000 active; inhibition, % at 21.8 µM; C. elegans VP596 Pgst-4::GFP/RFP ratio, acrylamide-induced, 24 h;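 active = interference check ratio from 0.5 to 1.5 plus GFP to RFP signal ratio inhibition reaching or exceeding a fixed threshold, cut at about 30% in these data, passing the limit was not always enough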
SMARCA2 act conf: confirmation of SMARCA2 (BRM) function activators. 30% of 3,500 active. activation, % at 9.1 µM. shares compounds with SMARCA2 activ. MG213 cells, MMTV-luciferase with dexamethasone, luminescence, overnight; MG213 cells expressing E1A, Rb sequestered; DMSO wells 0%, reference activator 100%;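 active = activation above its plate's cutoff, the mean activation of tested wells plus 3 SD, cut at about 7.9% in these data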
VP16 Luc act: counter-screen for SMARCA2 activators: GAL4-VP16 luciferase reporter activation; shares compounds with SMARCA2 activ; HEK293 GAL4-VP16 pG5luc reporter, luciferase luminescence; scaled: DMSO wells 0%, SAHA wells 100%; activation, % at 9.1 µM; 41% of 3,500 active;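 active = activation above the solvent-only control well mean plus 3 SD, averaged across control plates, cut at about 5.2% in these data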
* = called active by the depositor; ? = inconclusive; · = no result shown. Most compounds without a hit are left out; they make up all but 5.2% or so of the library.

SMILES | esBAF inh | SMARCA2 activ | Vif inh | NadD inh | GRIN3A LBD mod | SKN-1 block | SMARCA2 act conf | VP16 Luc act
O=C(/C=C/Sc1ccccc1)c1ccc(Cl)cc1 | · | 8.1* | 10.7 | 7.2 | · | 35.7* | 5.0 | 6.4*
O=c1c2c(nc3cc(-c4cccc(Cl)c4)[nH]n13)CCC2 | -6.4 | 10.5* | · | 1.0 | -0.8 | 1.8 | 16.1* | 13.0*
O=c1[nH]c(/C=C/c2ccc(Br)cc2)nc2ccccc12 | -1.7 | 2.7 | 0.0 | -1.6 | -1.9 | -4.2 | · | ·
O=C(NC1=NCCS1)c1cccc(Br)c1 | 48.3* | 11.8* | 1.8 | -2.7 | 2.9 | 11.2 | 16.8* | 7.0*
CC(C)C#Cc1ccc2c(c1)O[C@@H](CN(C)C(=O)Cc1ccccn1)[C@@H](C)CN([C@H](C)CO)S2(=O)=O | 6.9 | · | · | · | · | · | · | ·
Cc1ccc2c(COC(=O)C3=COCCO3)cc(=O)oc2c1 | ? | 8.5* | 2.4 | 0.4 | 1.4 | 10.6 | 0.3 | 8.4*
COc1cccc(Nc2nc(-c3cccnc3)cs2)c1 | ? | 10.6* | -2.3 | -10.9 | -2.0 | 22.5 | 13.2* | 6.6*
COc1cccc(-c2nn3c(-c4ccccn4)nnc3s2)c1 | 23.8 | 8.7* | 1.5 | 4.3 | -3.1 | -11.7 | 3.1 | 1.4
CCOC1=C2[C@@H](CN(S(=O)(=O)c3ccc(C)cc3)[C@H]2c2cccc3ccccc23)[C@H]2C(=O)N(C3CCCCC3)C(=O)[C@H]2C1 | -1.1 | 10.1* | · | 12.3 | · | 11.7 | -1.6 | -0.9
CCOC(=O)C1(Cc2cccc(OC)c2)CCCN(C(=O)CCc2cccnc2)C1 (centres undefined) | · | 9.3* | -7.4 | -2.4 | -1.4 | -13.0 | 6.7 | 7.9*
O=C(Nc1ccc2ccccc2c1)c1cccc(F)c1 | 49.9* | 9.4* | 1.5 | -7.3 | 20.2* | 3.8 | 3.4 | 10.6*
O=C(COC(=O)c1cccnc1Cl)c1ccc2c(c1)OCCO2 | 32.2 | 1.8 | 4.8 | -5.4 | -1.2 | -1.4 | · | ·
C[C@H](CO)N1C[C@H](C)[C@@H](CN(C)Cc2ccccn2)Oc2ncc(C#CC(C)(C)O)cc2C1=O | -3.1 | · | · | · | · | · | · | ·
CCCNC(=O)C[C@@H]1CC[C@H]2[C@H](COc3ccc(NC(=O)c4cccs4)cc3C(=O)N2C)O1 | -1.5 | · | · | · | · | · | · | ·
COc1ccc(OC)c2sc(NNC(=O)C3COc4ccccc4O3)nc12 (centres undefined) | · | -2.4 | 1.4 | 5.9 | -1.4 | 0.8 | · | ·
O=C(NN/C(=N/S(=O)(=O)c1ccc(Cl)cc1)c1ccccc1)c1cccc(Cl)c1 | 36.4 | 10.0* | 3.9 | -4.6 | -5.0 | 15.1 | 10.2* | 11.6*
C[C@H]1CN([C@@H](C)CO)C(=O)c2cc(C#CC3CCCC3)cnc2O[C@@H]1CN(C)Cc1ccncc1 | -1.9 | · | · | · | · | · | · | ·
COc1ccc(Cl)c2sc(N(CCN(C)C)C(=O)CCS(=O)(=O)c3ccc(C)cc3)nc12 | -5.8 | -0.9 | 1.4 | -0.4 | · | -43.3 | · | ·
CSc1ccccc1OCc1cc(C(=O)NC(C)CCn2cccn2)no1 (centres undefined) | · | -2.0 | -1.3 | -2.9 | 1.0 | -14.0 | · | ·
COc1cccc(-c2nnc3sc(-c4ccccn4)nn23)c1 | 19.1 | 2.1 | 14.5 | -0.9 | -3.0 | -4.2 | · | ·
C[C@H]1CN([C@@H](C)CO)C(=O)c2cc(NC(=O)Cc3ccccc3)ccc2O[C@@H]1CN(C)Cc1ccc(-c2ccccc2)cc1 | -0.9 | · | · | · | · | · | · | ·
CN(C)C(=O)C[C@@H]1C[C@@H]2c3cc(NC(=O)Nc4ccc(C(F)(F)F)cc4)ccc3O[C@@H]2[C@H](CO)O1 | -2.1 | · | · | · | · | · | · | ·
O=C(Nc1ccc(S(=O)(=O)N2CCCC2)cc1)c1ccc(Br)o1 | 16.7 | -1.5 | 4.7 | -4.1 | 0.8 | 4.5 | · | ·
O=C(c1ccccc1)c1nnc(-c2ccccc2F)o1 | 30.4 | 11.1* | -0.2 | -2.3 | -0.3 | -14.2 | 7.6 | 1.4
CCCNc1ccc(C(=O)OCC)cc1[N+](=O)[O-] | 51.9* | 9.3* | ? | -8.0 | 1.9 | 12.9 | 8.4* | 4.4
SMILES | esBAF inh | SMARCA2 activ | Vif inh | NadD inh | GRIN3A LBD mod | SKN-1 block | SMARCA2 act conf | VP16 Luc act
CN(C)CCN(C(=O)c1ccc(S(=O)(=O)N(C)c2ccccc2)cc1)c1nc2cc3c(cc2s1)OCO3 | · | -0.6 | 3.7 | 1.7 | 0.9 | 9.9 | · | ·
CNC(=O)NC(=S)NC(=O)c1ccc(OC)cc1 | 27.1 | 10.5* | -11.1 | 0.3 | 3.1 | -3.8 | 0.5 | 2.2
Cc1cc(C(=O)Nc2cccc3c2O[C@H](CN(C)S(C)(=O)=O)[C@@H](C)CN([C@@H](C)CO)C3=O)n(C)n1 | -1.5 | · | · | · | · | · | · | ·
CCOc1ccc(S(=O)(=O)N2CCC(C(=O)NCc3ccccc3CN3CCCC3)CC2)cc1 | -3.0 | 11.9* | -3.9 | -3.1 | -1.2 | -21.1 | -2.4 | 0.9
Cc1ccc(S(=O)(=O)N2CCOCC2)cc1C(=O)OCC(=O)c1c(N)n(C)c(=O)n(C)c1=O | -4.1 | -5.0 | 3.9 | 5.5 | 1.2 | -0.4 | · | ·
Cc1c(C(=O)N2CCCC2)c(S(=O)(=O)Nc2ccccc2)c(C)n1C | -1.9 | 13.9* | 0.8 | 3.1 | -2.6 | -1.4 | -0.8 | 3.4
COc1ccc(NC(=O)c2ccc(NC(=O)CN3CCN(c4ccccc4O)CC3)cc2)cc1 | 12.2 | 0.6 | -5.0 | -1.0 | · | 7.0 | · | ·
Oc1ccc(Br)cc1/C=N/N1CCCCC1 | · | 1.5 | -2.5 | -29.0 | -1.3 | 1.8 | · | ·
CNc1cccc(-c2ccc(C(=O)N3CCOCC3)cc2)n1 | 26.9 | 10.3* | -11.6 | 4.6 | · | -7.1 | 7.7 | 0.0
COc1cc(OC)c(OC)cc1CNCCNC(=O)c1ccco1 | -0.1 | 9.2* | 9.0 | -1.2 | -2.4 | 4.1 | -0.3 | -0.6
CO[C@H]1CN(C)C(=O)c2ccc(NC(=O)c3ccc(F)cc3)cc2OC[C@@H](C)N(C(=O)c2ccc(F)cc2)C[C@H]1C | 7.5 | · | · | · | · | · | · | ·
O=C(c1cccc(F)c1)N1CCCCN2[C@H](C1)[C@H](c1ccc(-c3cncnc3)cc1)[C@@H]2CO | 2.6 | · | · | · | · | · | · | ·
O=C(Nc1cccc2nsnc12)c1ccc2c(c1)OCCO2 | 39.7 | 8.8* | -8.6 | -8.9 | -0.9 | 6.5 | 5.4 | 9.7*
NC(=O)c1ccsc1NC(=O)c1ccc([N+](=O)[O-])o1 | 9.7 | 8.3* | -3.0 | -0.1 | -4.3 | 2.4 | 17.6* | 4.6
CC1(C(=O)NCCN2CCOCC2)C=CC2(CCCCC2)N1C(=O)c1ccccc1 (centres undefined) | 9.5 | 8.7* | 2.2 | -0.1 | -4.8 | 26.5 | 3.0 | 2.1
Cc1ccc(NC(=O)COC(=O)c2c(C)nn(-c3ccccc3)c2C)cc1 | -3.0 | -2.4 | -3.1 | -2.2 | -1.0 | 2.5 | · | ·
CS(=O)(=O)Nc1ccc(C2=NN(S(C)(=O)=O)C(c3ccc4c(c3)OCO4)C2)cc1 (centres undefined) | · | 10.1* | -0.8 | -3.2 | 0.0 | 68.6 | 15.6* | 6.6*
COc1cccc(C(=O)Nc2ccc3c(c2)C(=O)N(C)[C@@H]2CC[C@@H](CC(=O)NCc4ccc(F)cc4)O[C@H]2CO3)c1 | 0.4 | · | · | · | · | · | · | ·
O=C(N[C@@H]1CC[C@H](CC(=O)N2CCC(Cc3ccccc3)CC2)O[C@H]1CO)c1cnccn1 | 6.2 | · | · | · | · | · | · | ·
O=c1c2c(nc3cc(-c4cccc(F)c4)[nH]n13)CCC2 | 1.4 | 12.5* | 3.9 | 15.3 | -1.9 | 0.5 | 8.0* | 11.7*
Cc1ccccc1S(=O)Cc1ccc(C(=O)NCCCN2CCCCC2)o1 (centres undefined) | 0.3 | 11.7* | -9.9 | 2.4 | 0.1 | 3.2 | -6.0 | -0.4
